# Measured values as given in PubChem BioAssay (EPA / NIEHS).
# Active and inactive are the calls of the source. Rule for the calls: active = hit-call score of the fitted dose curve at least 0.9, where 1 is the maximum; inactive = score below 0.9.
# Read-out: ABC Transporter (ABCC3), ABCC3 (gene 8714)
# Assay: LTEA_HepaRG_ABCC3: Life Technologies and Expression Analysis (LTEA) Assay for ABC Transporter (ABCC3) using HepaRG (AID 2283462)
# Details: mRNA level, 48 h; actives raise or lower the signal
# Protocol: LTEA_HepaRG is a cell based, multiplexed-readout assay that uses HepaRG, a human liver cell line, with measurements taken at 48 hours after chemical dosing on a 96-well plate.LTEA_HepaRG_ABCC3 is one of 102 assay component(s) measured in the LTEA HepaRG cell culture assay. It is a marker of NR mediated transport.Data from the assay component LTEA_HepaRG_ABCC3 was analyzed into 1 endpoint. This assay endpoint, LTEA_HepaRG_ABCC3, was analyzed with bidirectional fitting relative to DMSO as the negative control and baseline of activity. Using a type of inducible reporter, measures of mRNA induction for gain or loss-of-signal activity can be used to understand regulation of transcription factor activity. To generalize the intended target to other relatable targets, this assay endpoint is annotated to the transporter intended target family, where the subfamily is ABC transporter.
# A total of 1060 chemcials from the ToxCast library were tested in eight-point concentration-response experiments. Cell culture and cytotoxicity assays were conducted at Thermo Fisher Scientific's Custom Services facility (Madison, WI). A single lot of human HepaRG cells (Thermo Fisher Scientific, Frederick, MD) was used for the cell culture experiments. 96-well format collagen type I coated plates of human HepaRG cells were prepared using established methods. Briefly, cryopreserved HepaRG cells were thawed, plated at a density of approximately 100,000 cells/well in HepaRG Thaw, Plate, and General Purpose media (HPRG770, Thermo Fisher Scientific), and incubated for 48 hours. 0.5% DMSO was selected as vehicle control to balance the requisite need of DMSO in HepaRG cultures to maintain differentiation (for example, baseline metabolism, proportions of hepatocytes vs. cholangiocytes), while enabling further hepatic receptor pathway activation (for example, PXR and CAR) in response to chemical exposure. 48 hours after plating, the culture medium was replaced with HepaRG Serum-Free Incudtion Media. Cells were exposed to each test chemical in duplicate and maintained in CO2 incubators for another 48 hours. Chemical plates were thawed to room temperature and 200x concentrations of treatment groups were prepared. 8-point conentration-reponse curves were made with the highest exposure at 100 uM, followed by half-log dilutions, all in 0.5% DMSO. Each test plate contained variouse controls, induction positive controls (1mM phenobarbital), cytotoxicity positive controls ([…] aflatoxin B1), vehicle controls (0.5% DMSO), and total lysis controls (0.5% DMSO). Cell morphology images were taken using an Essen IncuCyte FLR automated microscope, with six 96-well plates imaged in about 24 minutes. Images were captured and exported and JPEG files. Spent culture media was transfered to black-well plates for the LDH assay, and remaining media was sorted at -80 C for later use. Cells were treated with RLT buffer and frozen until shipped for gene expression analysis. Total RNA was isolated from the cell suspension in 75 uL of Buffer RLT (Qiagen, Germantown, MD 20874) by Quintiles/Expression Analysis (Durham, NC) using a custom isolation procedure. Total RNA from each plate well was transferred to a preamplification plate. Fluidigm's 96.96 Dynamic ArrayTM (Fluidigm, Amsterdam, the Netherlands) technology was used for gene expression analyses by quantitative reverse transcription polymerase chain reaction (qRT-PCR, performed by Quintiles/Expression Analysis, Durham, NC)89. Standard TaqManTM Assays (Applied Biosystems/ThermoFisher Scientific, Foster City, CA) were used to assess the expression of 93 genes selected based on their selectivity and sensitivity to important hepatic receptors known to be modulated by environmental chemicals; importance in human hepatocyte functionality; and hepatotoxicity. […]
SMILES,outcome,AC50
COS(C)(=O)=O,inactive,–
NNC(=O)c1ccncc1,inactive,–
O=C(NO)C1(NS(=O)(=O)c2ccc(Oc3ccc(F)cc3)cc2)CCOCC1,–,80.1 µM (active)
CCCCCCOC(=O)CC(CC(=O)OCCCCCC)(OC(=O)CCC)C(=O)OCCCCCC,inactive,–
CC(C)CCCCCCOC(=O)C1CCCCC1C(=O)OCCCCCCC(C)C (stereo not given),inactive,–
CCCCCCCC/C=C\CCCCCCCC(=O)OC[C@@H](O)[C@H]1OC[C@H](O)[C@H]1O,inactive,–
CCCCCCCCCCCCCCO,inactive,–
O=C(O)[C@H](O)[C@@H](O)C(=O)O,inactive,–
CCCCN1C(=O)[C@@H]([C@H](O)C2CCCCC2)NC(=O)C12CCN(Cc1ccc(Oc3ccc(C(=O)O)cc3)cc1)CC2,–,4.37 µM (active)
OC(CCl)CCl,inactive,–
O=S1(=O)CCCO1,inactive,–
Cn1cc[nH]c1=S,inactive,–
Cn1c(=O)c2[nH]cnc2n(C)c1=O,inactive,–
COCc1nnc(-c2ccc[n+]([O-])c2)n1-c1c(Cl)c(Cl)cc2[nH]c(=O)c(=O)[nH]c12,inactive,–
Nc1ccn([C@@H]2O[C@H](CO)[C@@H](O)[C@@H]2O)c(=O)n1,inactive,–
c1ccc2ncccc2c1,inactive,–
CCOc1ccc2[nH]cc(C(=O)NCc3ccccc3)c(=O)c2n1,inactive,–
Cc1nc(-c2ccccn2)ncc1C(=O)Nn1cc(C)c2cc(F)ccc21,inactive,–
c1ccc(C(O[C@@H]2CCCN(CCc3ccc4c(c3)OCO4)C2)c2ccccc2)cc1,–,30.1 µM (active)
OCCNCCO,inactive,–

SMILES,outcome,AC50
C=CN1CCCC1=O,inactive,–
CCn1nc(C)c2c1C(=O)NCC(c1ccc(O)cc1)=N2,inactive,–
CC(C)CC(C)O (stereo not given),inactive,–
CCCc1ccccc1,inactive,–
O=C(O)c1cccc(C[C@@H]2COc3ccc(OCc4nc5cc(F)ccc5s4)cc3[C@@H]2O)c1,–,79.3 µM (active)
OC[C@H]1O[C@@H]2O[C@H]3[C@H](O)[C@@H](O)[C@@H](O[C@H]4[C@H](O)[C@@H](O)[C@@H](O[C@H]5[C@H](O)[C@@H](O)[C@@H](O[C@H]6[C@H](O)[C@@H](O)[C@@H](O[C@H]7[C@H](O)[C@@H](O)[C@@H](O[C@H]1[C@H](O)[C@H]2O)O[C@@H]7CO)O[C@@H]6CO)O[C@@H]5CO)O[C@@H]4CO)O[C@@H]3CO,inactive,–
C[C@@H](Oc1ccc(CNC(=O)c2cccnc2Oc2ccc3c(c2)OCO3)c(F)c1)C(=O)O,inactive,–
CCOC(N)=O,inactive,–
CCCCCCCC1CCC(=O)O1 (stereo not given),inactive,–
CCCCCCCCN(C)C,inactive,–
CCc1cccc(CC)c1N,inactive,–
O=C1CN(N=Cc2ccc([N+](=O)[O-])o2)C(=O)N1,inactive,–
NC(=O)N1c2ccccc2C=Cc2ccccc21,inactive,–
OC(Cn1cncn1)(Cn1cncn1)c1ccc(F)cc1F,inactive,–
CCCCC(CC)C(=O)OCCOCCOCCOC(=O)C(CC)CCCC (stereo not given),inactive,–
Cc1ncc([C@@H](CCCCCCc2ccc3c(n2)NCCC3)CC(=O)O)cn1,inactive,–
COc1cc2c(c(OC)c1OC)-c1ccc(OC)c(=O)cc1[C@@H](NC(C)=O)CC2,–,0.196 µM (active)
c1ccc2cc3ccccc3cc2c1,inactive,–
NC(=O)N(O)[C@@H]1COc2cc(OCc3ccccc3)ccc21,inactive,–
COc1cc(C(C)C)c2c(c1)S(=O)(=O)N(COc1cc(=O)n3cccc(OCCN4CCCCC4)c3n1)C2=O,–,22.1 µM (active)
